# From PMC8384837, “Expanding the binding specificity for RNA recognition by a PUF domain”
# Tests used:
# Assay in all cases: yeast three-hybrid, YBZ-1, SC-Leu-His + 0.5 mM 3-AT, 4 days
# Conditions in all cases: tags: N-Gal4 AD-HA kept; label: inside an RPR1-promoter hybrid RNA with tandem MS2 sites; ssRNA
# PUM1 PUF domain R3-YRD = PUM1 PUF domain R3-YRD (Homo sapiens, UniProt Q14671 828-1176, C935Y;Q939D)
# Summary of the method: (§1)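 The interaction score is the logarithmic change in variant frequency from input to selection. It uses log2, with a pseudocount of 1 for absent variants, and frequencies came from PCR-amplified, Illumina-sequenced repeat regions. The libraries were Pumilio-1 PUF domains randomized at the three base-contacting residues per repeat, co-expressed with matching RNA elements in strain YBZ-1 (LexA–MS2 coat fusion, HIS3 reporter). Plating lasted four days on SC-Leu (input) or SC-Leu-His + 0.5 mM 3-AT (selection).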
# PUM1 PUF domain R3-GRR = PUM1 PUF domain R3-GRR (Homo sapiens, UniProt Q14671 828-1176, C935G;Q939R)
# Summary of the method: as §1
# PUM1 PUF domain R3-RSS = PUM1 PUF domain R3-RSS (Homo sapiens, UniProt Q14671 828-1176, C935R;R936S;Q939S)
# Summary of the method: as §1
# PUM1 PUF domain R8-TFR = PUM1 PUF domain R8-TFR (Homo sapiens, UniProt Q14671 828-1176, N1122T;Y1123F;Q1126R)
# Summary of the method: as §1
# PUM1 PUF domain R8-RYE = PUM1 PUF domain R8-RYE (Homo sapiens, UniProt Q14671 828-1176, N1122R;Q1126E)
# Summary of the method: as §1
# PUM1 PUF domain R8-HFV = PUM1 PUF domain R8-HFV (Homo sapiens, UniProt Q14671 828-1176, N1122H;Y1123F;Q1126V)
# Summary of the method: as §1
# PUM1 PUF domain R1-QFR = PUM1 PUF domain R1-QFR (Homo sapiens, UniProt Q14671 828-1176, S863Q;R864F;Q867R)
# Summary of the method: as §1
# PUM1 PUF domain R1-KRK = PUM1 PUF domain R1-KRK (Homo sapiens, UniProt Q14671 828-1176, S863K;Q867K)
# Summary of the method: as §1
# PUM1 PUF domain R1-KGV = PUM1 PUF domain R1-KGV (Homo sapiens, UniProt Q14671 828-1176, S863K;R864G;Q867V)
# Summary of the method: as §1
# PUM1 PUF domain R5-QPI = PUM1 PUF domain R5-QPI (Homo sapiens, UniProt Q14671 828-1176, C1007Q;R1008P;Q1011I)
# Summary of the method: as §1
# PUM1 PUF domain R5-RTR = PUM1 PUF domain R5-RTR (Homo sapiens, UniProt Q14671 828-1176, C1007R;R1008T;Q1011R)
# Summary of the method: as §1
# PUM1 PUF domain R4-RGG = PUM1 PUF domain R4-RGG (Homo sapiens, UniProt Q14671 828-1176, N971R;H972G;Q975G)
# Summary of the method: as §1
# PUM1 PUF domain R4-EWH = PUM1 PUF domain R4-EWH (Homo sapiens, UniProt Q14671 828-1176, N971E;H972W;Q975H)
# Summary of the method: as §1
# PUM1 PUF domain R7-RSQ = PUM1 PUF domain R7-RSQ (Homo sapiens, UniProt Q14671 828-1176, S1079R;N1080S;E1083Q)
# Summary of the method: as §1
# PUM1 PUF domain R7-ATR = PUM1 PUF domain R7-ATR (Homo sapiens, UniProt Q14671 828-1176, S1079A;N1080T;E1083R)
# Summary of the method: as §1
# PUM1 PUF domain R3-GRR, sequence (Q14671 828-1176 C935G/Q939R): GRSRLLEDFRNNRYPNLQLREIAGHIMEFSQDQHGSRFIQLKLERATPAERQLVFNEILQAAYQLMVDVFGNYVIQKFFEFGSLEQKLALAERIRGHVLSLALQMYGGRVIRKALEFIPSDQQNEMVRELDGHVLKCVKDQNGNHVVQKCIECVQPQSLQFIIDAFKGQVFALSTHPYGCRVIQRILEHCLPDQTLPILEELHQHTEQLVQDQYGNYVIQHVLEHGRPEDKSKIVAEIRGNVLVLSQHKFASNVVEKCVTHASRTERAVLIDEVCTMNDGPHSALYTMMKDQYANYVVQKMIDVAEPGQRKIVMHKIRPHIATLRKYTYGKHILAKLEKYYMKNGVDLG
# PUM1 PUF domain R8-TFR, sequence (Q14671 828-1176 N1122T/Y1123F/Q1126R): as the sequence (Q14671 828-1176 C935G/Q939R) above, with G108C, R112Q, N295T, Y296F, Q299R counted along it
# PUM1 PUF domain R4-RGG, sequence (Q14671 828-1176 N971R/H972G/Q975G): as the sequence (Q14671 828-1176 C935G/Q939R) above, with G108C, R112Q, N144R, H145G, Q148G counted along it
# PUM1 PUF domain R7-RSQ, sequence (Q14671 828-1176 S1079R/N1080S/E1083Q): as the sequence (Q14671 828-1176 C935G/Q939R) above, with G108C, R112Q, S252R, N253S, E256Q counted along it
# PUM1 PUF domain R1-QFR, sequence (Q14671 828-1176 S863Q/R864F/Q867R): as the sequence (Q14671 828-1176 C935G/Q939R) above, with S36Q, R37F, Q40R, G108C, R112Q counted along it
# PUM1 PUF domain R4-EWH, sequence (Q14671 828-1176 N971E/H972W/Q975H): as the sequence (Q14671 828-1176 C935G/Q939R) above, with G108C, R112Q, N144E, H145W, Q148H counted along it
# PUM1 PUF domain R5-QPI, sequence (Q14671 828-1176 C1007Q/R1008P/Q1011I): as the sequence (Q14671 828-1176 C935G/Q939R) above, with G108C, R112Q, C180Q, R181P, Q184I counted along it
# PUM1 PUF domain R1-KRK, sequence (Q14671 828-1176 S863K/Q867K): as the sequence (Q14671 828-1176 C935G/Q939R) above, with S36K, Q40K, G108C, R112Q counted along it
# PUM1 PUF domain R3-YRD, sequence (Q14671 828-1176 C935Y/Q939D): as the sequence (Q14671 828-1176 C935G/Q939R) above, with G108Y, R112D counted along it
sequence,measurement,setting,value
GGCUAGAACUAGUGGAUCCCCCGGCGCCCGGCGGCUCGAGCCCGGGUAAGUGUAAGUAGUCUGCAUGCCGCCGGGCGCCAUGCCUGCAGGUCGACUCUAGAAAACAUG,binding signal,PUM1 PUF domain R3-YRD,3.85 log2 enrichment (interaction score)
same,binding signal,PUM1 PUF domain R3-GRR,0.8 log2 enrichment (interaction score)
same,binding signal,PUM1 PUF domain R3-RSS,0.48 log2 enrichment (interaction score)
GGCUAGAACUAGUGGAUCCCCCGGCGCCCGGCGGCUCGAGCCCGGGUAAGCGUAAAUAGUCUGCAUGCCGCCGGGCGCCAUGCCUGCAGGUCGACUCUAGAAAACAUG,binding signal,PUM1 PUF domain R8-TFR,4.89 log2 enrichment (interaction score)
same,binding signal,PUM1 PUF domain R8-RYE,3.48 log2 enrichment (interaction score)
same,binding signal,PUM1 PUF domain R8-HFV,3.91 log2 enrichment (interaction score)
GGCUAGAACUAGUGGAUCCCCCGGCGCCCGGCGGCUCGAGCCCGGGUAAGGGUAAAUAGUCUGCAUGCCGCCGGGCGCCAUGCCUGCAGGUCGACUCUAGAAAACAUG,binding signal,PUM1 PUF domain R8-TFR,2.97 log2 enrichment (interaction score)
GGCUAGAACUAGUGGAUCCCCCGGCGCCCGGCGGCUCGAGCCCGGGUAAGUGUAAAUCGUCUGCAUGCCGCCGGGCGCCAUGCCUGCAGGUCGACUCUAGAAAACAUG,binding signal,PUM1 PUF domain R1-QFR,7.18 log2 enrichment (interaction score)
same,binding signal,PUM1 PUF domain R1-KRK,4.04 log2 enrichment (interaction score)
same,binding signal,PUM1 PUF domain R1-KGV,4.16 log2 enrichment (interaction score)
GGCUAGAACUAGUGGAUCCCCCGGCGCCCGGCGGCUCGAGCCCGGGUAAGUGUUAAUAGUCUGCAUGCCGCCGGGCGCCAUGCCUGCAGGUCGACUCUAGAAAACAUG,binding signal,PUM1 PUF domain R5-QPI,3.43 log2 enrichment (interaction score)
same,binding signal,PUM1 PUF domain R5-RTR,2.56 log2 enrichment (interaction score)
GGCUAGAACUAGUGGAUCCCCCGGCGCCCGGCGGCUCGAGCCCGGGUAAGUGUAAUUAGUCUGCAUGCCGCCGGGCGCCAUGCCUGCAGGUCGACUCUAGAAAACAUG,binding signal,PUM1 PUF domain R3-GRR,2.87 log2 enrichment (interaction score)
same,binding signal,PUM1 PUF domain R3-RSS,3.63 log2 enrichment (interaction score)
GGCUAGAACUAGUGGAUCCCCCGGCGCCCGGCGGCUCGAGCCCGGGUAAGUGUAAAUAGUCUGCAUGCCGCCGGGCGCCAUGCCUGCAGGUCGACUCUAGAAAACAUG,binding signal,PUM1 PUF domain R4-RGG,2.44 log2 enrichment (interaction score)
same,binding signal,PUM1 PUF domain R8-HFV,2.65 log2 enrichment (interaction score)
GGCUAGAACUAGUGGAUCCCCCGGCGCCCGGCGGCUCGAGCCCGGGUAAGUGUACAUAGUCUGCAUGCCGCCGGGCGCCAUGCCUGCAGGUCGACUCUAGAAAACAUG,binding signal,PUM1 PUF domain R4-RGG,1.13 log2 enrichment (interaction score)
same,binding signal,PUM1 PUF domain R4-EWH,2.99 log2 enrichment (interaction score)
GGCUAGAACUAGUGGAUCCCCCGGCGCCCGGCGGCUCGAGCCCGGGUAAGUCUAAAUAGUCUGCAUGCCGCCGGGCGCCAUGCCUGCAGGUCGACUCUAGAAAACAUG,binding signal,PUM1 PUF domain R7-RSQ,2.88 log2 enrichment (interaction score)
GGCUAGAACUAGUGGAUCCCCCGGCGCCCGGCGGCUCGAGCCCGGGUAAGUGUCAAUAGUCUGCAUGCCGCCGGGCGCCAUGCCUGCAGGUCGACUCUAGAAAACAUG,binding signal,PUM1 PUF domain R5-RTR,3.19 log2 enrichment (interaction score)
GGCUAGAACUAGUGGAUCCCCCGGCGCCCGGCGGCUCGAGCCCGGGUAAGUGUAAAUUGUCUGCAUGCCGCCGGGCGCCAUGCCUGCAGGUCGACUCUAGAAAACAUG,binding signal,PUM1 PUF domain R1-KGV,3.66 log2 enrichment (interaction score)
GGCUAGAACUAGUGGAUCCCCCGGCGCCCGGCGGCUCGAGCCCGGGUAAGUUUAAAUAGUCUGCAUGCCGCCGGGCGCCAUGCCUGCAGGUCGACUCUAGAAAACAUG,binding signal,PUM1 PUF domain R7-ATR,3.43 log2 enrichment (interaction score)
